“And” between values parts separate entries of the source, which are not always exact repeats. Equal values may be shown once. Records with an inconclusive call do not appear. Values without a mark were called inactive. The source made the active and inactive calls. The call rests on the fitted dose curve; in most records, active means well fitted curve in the direction sought with a large enough effect; inconclusive means small, poorly fitted or top-dose-only effect, or another doubt; inactive means no such curve, though single readings can be large; an effect the other way counts as inactive or inconclusive.

Broadly, the viability is a read-out of living cells in per cent, often relative to untreated cells.

Assay [1] addresses Cellular tumor antigen p53 (Homo sapiens) (UniProt P04637). Kind of assay: Primary qHTS for small molecule compounds that upregulate eGFP-tagged delta133p53alpha (in N-terminal) cells. (AID 2060322).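 Further: 0% = DMSO vehicle and 100% = reference activator; nearly all actives have a fitted effect of over 75% in size.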 Particulars: NCI-H358 eGFP-delta133p53alpha fluorescence, 24 h; activation: stronger effect = higher value. The procedure, abridged: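 NCI-H358 cells pre-induced 24 h with 10 ng/ml doxycycline to express N-terminal eGFP-delta133p53alpha, then dosed 24 h at 37C without doxycycline; fixed, Hoechst-stained, GFP intensity by laser scanning cytometry, normalized to DMSO (0%) and 57.5 uM 5-azacytidine (100%).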

The nature of assay [2]: BET inhibitor-based combinations targeting novel dependencies in MECOM-rearranged (r) AML: SET-2 cell line (AID 2202231). Further: nearly all actives have a fitted effect of over 35% in size. Further: potency means the concentration at half of the fitted maximal effect.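 On viability: plate controls were DMSO treated cells for no effect and wells without cells for full effect.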 Particulars: SET-2 AML cells viability, CellTiter-Glo luminescence, 48 h; viability: stronger effect = lower value, concentration not given here. In short, it runs like this:
(§1)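 Luminescent ATP readout (CellTiter-Glo) after 48 hr drug exposure gives viability. Curves span 11 concentrations and are normalized to DMSO and empty wells. Activity is reported as area under the curve and its Z-transform within each cell line.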

Assay [3] can be described thus: BET inhibitor-based combinations targeting novel dependencies in MECOM-rearranged (r) AML: OCI-AML3 cell line (AID 2202232). Further: nearly all actives have a fitted effect of over 35% in size. Further: potency means the concentration at half of the fitted maximal effect.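 On viability (% of control): plate controls were DMSO vehicle wells for no effect and wells without cells for full effect.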 Particulars: CellTiter-Glo luminescence, 48 h; Potency: OCI-AML3 viability; series mostly up to 46 µM. In short, it runs like this:
as §1
For orientation: ATP-based viability assays read luminescence as a measure of living cells.

Assay [4] in a line: BET inhibitor-based combinations targeting novel dependencies in MECOM-rearranged (r) AML: MV-4-11 cell line (AID 2202233). Further: nearly all actives have a fitted effect of over 45% in size. Further: potency means the concentration at half of the fitted maximal effect.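 On viability, % of control: plate controls were DMSO for no effect and blank wells for full effect.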 Particulars: MV-4-11 AML viability, CellTiter-Glo luminescence, 48 h; series mostly up to 46 µM. In short, it runs like this: (§2)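 Luminescent ATP readout (CellTiter-Glo, 15 min at room temperature) after 48 hr drug exposure gave viability. Dose-response curves, normalized to DMSO and empty-well controls, were summarized as area under the curve and its mean-centred Z-score.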

Assay [5] is described as follows: BET inhibitor-based combinations targeting novel dependencies in MECOM-rearranged (r) AML: HNT-34 cell line (AID 2202234). Further: nearly all actives have a fitted effect of over 35% in size. Further: potency means the concentration at half of the fitted maximal effect.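 On viability (% of control): plate controls were vehicle wells for no effect and cell-free wells for full effect.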 Particulars: HNT-34 AML viability, CellTiter-Glo luminescence, 48 h; series mostly up to 46 µM. In short, it runs like this:
as §2

Assay [6] is described as follows: BET inhibitor-based combinations targeting novel dependencies in MECOM-rearranged (r) AML: UCSD-AML1 cell line (AID 2202235). Further: nearly all actives have a fitted effect of over 40% in size. Further: potency means the concentration at half of the fitted maximal effect.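 On viability (% of control): plate controls were DMSO vehicle wells for no effect and blank wells for full effect.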 Particulars: UCSD-AML1 AML cells viability, CellTiter-Glo, 48 h; series mostly up to 46 µM. In short, it runs like this: as §2
The nature of assay [7]: BET inhibitor-based combinations targeting novel dependencies in MECOM-rearranged (r) AML: AML-191 cell line (AID 2202236; further: nearly all actives have a fitted effect of over 35% in size; further: potency means the concentration at half of the fitted maximal effect;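 on viability (% of control): plate controls were vehicle wells for no effect and wells without cells for full effect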). Particulars: AML-191 viability, CellTiter-Glo luminescence, 48 h; series mostly up to 46 µM. In short, it runs like this:
as §1

Assay [8] can be described thus: BET inhibitor-based combinations targeting novel dependencies in MECOM-rearranged (r) AML: AML-194 cell line (AID 2202237; further: nearly all actives have a fitted effect of over 40% in size; further: potency means the concentration at half of the fitted maximal effect;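 on viability (% of control): plate controls were vehicle wells for no effect and wells without cells for full effect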). Particulars: AML-194 (MECOM-r AML) viability, CellTiter-Glo, 48 h; series mostly up to 46 µM. In short, it runs like this: as §1

Cellular tumor antigen p53 (Homo sapiens), sequence (P04637 whole entry, looked up): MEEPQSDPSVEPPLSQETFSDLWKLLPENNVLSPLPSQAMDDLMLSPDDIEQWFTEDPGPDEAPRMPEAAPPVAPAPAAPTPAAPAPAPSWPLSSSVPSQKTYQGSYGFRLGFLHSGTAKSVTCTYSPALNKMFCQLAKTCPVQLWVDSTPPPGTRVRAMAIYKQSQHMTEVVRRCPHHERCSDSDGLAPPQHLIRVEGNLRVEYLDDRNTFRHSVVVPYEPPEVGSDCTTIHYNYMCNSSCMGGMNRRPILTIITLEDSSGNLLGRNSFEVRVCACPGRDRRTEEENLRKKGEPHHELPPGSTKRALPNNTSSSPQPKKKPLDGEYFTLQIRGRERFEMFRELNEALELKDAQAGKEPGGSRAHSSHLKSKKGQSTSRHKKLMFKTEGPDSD

`O=C1CCCC(=O)C1C(=O)c1ccc(C(F)(F)F)cc1[N+](=O)[O-]`: the activation in assay [1] was 24.5%. In assay [2], the viability is 111%. Further, the Potency entry in assay [3], in assay [4], in assay [5], in assay [6], in assay [7] and in assay [8] was “inactive” in each case.

`O=C(O)c1cc(=O)[nH]c(=O)[nH]1`: in assay [1], the activation is 15.1% and 14.7%. In assay [2], the viability is 111%. Further, the Potency result in assay [3], in assay [4], in assay [5], in assay [6], in assay [7] and in assay [8] was “inactive” each time.

As for `CCc1ccc(OCc2ccccc2C(=O)Nc2ccc3nc(C)cc(N)c3c2)cc1`, in assay [1], the activation is 45.3%. The Potency in assay [2] is 6.61 µM (active); in assay [3] it was 8.33 µM (active); in assay [4] it was 5.9 µM (active); in assay [5], 4.17 µM (active); in assay [7], 7.42 µM (active); in assay [8], 6.61 µM (active).

Consider `COc1cccc2c1C(=O)c1c(O)c3c(c(O)c1C2=O)C[C@@](O)(C(=O)CO)C[C@@H]3O[C@H]1C[C@H](N)[C@H](OC2CCCCO2)[C@H](C)O1` (stereo partly drawn), for which the activation in assay [1] is 3.12%. The Potency in assay [2] is 1.32 µM (active) and 833 nM (active); in assay [3] it was 0.186 µM (active); in assay [4], 18.6 nM (active) and 74.2 nM (active); in assay [5] it was 332 nM (active) and 235 nM (active); in assay [6], 209 nM (active) and 263 nM (active); in assay [7], 118 nM (active) and 372 nM (active). Moreover, the Potency in assay [8] is 332 nM (active) and 296 nM (active).

For `CC(Oc1ccc(O)cc1)(P(=O)(O)O)P(=O)(O)O`, the activation in assay [1] was -17.7%. In addition, in assay [2], the viability was 109%. For the same compound, the Potency entry in assay [3], in assay [4], in assay [5], in assay [6] and in assay [8] was “inactive” throughout.

As for `O=C(O)c1cn(C2CC2)c2cc(N3CCNCC3)c(F)cc2c1=O`, in assay [1], the activation is 6.67%. For the same compound, the viability in assay [2] is 109%. Besides, the viability (% of control) was 109% [at 8.46 µM] in assay [3]; 97.3% [at 8.46 µM] in assay [5]; 101% [at 8.46 µM] in assay [6]; 102% [at 8.46 µM] in assay [7]; 113% [at 8.46 µM] in assay [8]. For the same compound, in assay [4], the viability, % of control is 112% [at 8.46 µM].

With `CC(=O)OCCN1C(=O)c2c(C)nc3ccc(S(=O)(=O)N4CCOCC4)cc3c2C1=O`, the activation in assay [1] is 22.9%. The viability in assay [2] is 121%. For the same compound, the Potency entry in assay [3], in assay [4], in assay [5], in assay [7] and in assay [8] was “inactive” each time.

Turning to `N#Cc1cc(NC(=O)Nc2nnc(-c3ccncc3)s2)ccc1-c1cn[nH]c1`, the activation in assay [1] is -26.3%. For the same compound, the viability in assay [2] was 111%. Further, the Potency entry in assay [3], in assay [4], in assay [5], in assay [6], in assay [7] and in assay [8] was “inactive” each time.

Take `O=C(O)C1=CC(O)C(O)[C@H](O)C1` (stereo partly drawn): the activation in assay [1] was 16.4%. Besides, the viability in assay [2] is 115%. The Potency entry in assay [3], in assay [4], in assay [5], in assay [6], in assay [7] and in assay [8] was “inactive” each time.

For the compound `CNNCc1ccc(C(=O)NC(C)C)cc1`, the activation in assay [1] is -0.837%. In addition, the viability in assay [2] was 112%. Further, the Potency result in assay [3], in assay [4], in assay [5], in assay [6], in assay [7] and in assay [8] was “inactive” each time.

`Cc1ccc(S(=O)(=O)OCC(=O)Nc2ccc(C(=O)O)c(O)c2)cc1`: the activation in assay [1] is 22.5%. In addition, the viability in assay [2] is 117%. Also, the Potency result in assay [3], in assay [4], in assay [5], in assay [6], in assay [7] and in assay [8] was “inactive” in each case.

`CN1CCN2c3ncccc3Cc3ccccc3C2C1` (stereo not drawn): the activation in assay [1] was -22.2%. The viability in assay [2] is 102%. For the same compound, the Potency entry in assay [3], in assay [4], in assay [5], in assay [6], in assay [7] and in assay [8] was “inactive” in each case.

On to `NC(=O)c1ncn([C@@H]2O[C@H](CO)[C@@H](O)[C@H]2O)c1N`, for which the activation in assay [1] is -7.53%. The viability in assay [2] was 114%. Also, the Potency result in assay [3], in assay [4], in assay [5], in assay [6], in assay [7] and in assay [8] was “inactive” each time.

As to `COc1cc(C[C@@H](CO)[C@H](CO)Cc2ccc(O)c(OC)c2)ccc1O`, the activation in assay [1] was -3.34%. The viability in assay [2] is 120%. Moreover, the Potency entry in assay [3], in assay [4], in assay [5], in assay [7] and in assay [8] was “inactive” each time.

As to `CC(N)C12CC3CC(CC(C3)C1)C2` (stereo not drawn), in assay [1], the activation is -14.2% and 12.7%. Further, the viability in assay [2] was 106%. Further, the Potency entry in assay [3], in assay [4], in assay [5], in assay [6] and in assay [8] was “inactive” each time.

With `C#C[C@]1(O)CC[C@H]2[C@@H]3CCc4cc(OC)ccc4[C@H]3CC[C@@]21C`, the activation in assay [1] is -5.08%. In assay [2], the viability was 117%. Besides, the Potency result in assay [3], in assay [4], in assay [5], in assay [6] and in assay [8] was “inactive” in each case.

Turning to `CCCCCCCCc1ccc(CCC(N)(CO)CO)cc1`, the activation in assay [1] is 2.16%. For the same compound, the Potency in assay [2] was 26.3 µM (active); in assay [3], 13.2 µM (active); in assay [4], 14.8 µM (active); in assay [5] it was 18.6 µM (active); in assay [7], 16.6 µM (active); in assay [8], 14.8 µM (active).

As for `COc1ccc(S(=O)(=O)Nc2cc(-c3c(O)ccc4ccccc34)c(O)c3ccccc23)cc1`, the activation in assay [1] was 23.1%. Moreover, the Potency was 11.8 µM (active) in assay [2]; 2.63 µM (active) in assay [3]; 0.833 µM (active) in assay [4]; 1.66 µM (active) in assay [5]; 3.72 µM (active) in assay [6]; 1.86 µM (active) in assay [7]. Besides, in assay [8], the Potency was 1.66 µM (active).

Take `C[C@]12C=CC(=O)C=C1CC[C@@H]1[C@@H]2C(=O)C[C@@]2(C)[C@H]1CC[C@]2(O)C(=O)CO`: the activation in assay [1] is -20.1% and 2.21%. In assay [2], the viability is 109%. The Potency result in assay [3], in assay [4], in assay [5], in assay [7] and in assay [8] was “inactive” each time.

As for `CC(C)(C#N)c1cc(Cn2cncn2)cc(C(C)(C)C#N)c1`, the activation in assay [1] is 2.42%. Moreover, the viability in assay [2] is 107%. Moreover, the Potency result in assay [3], in assay [4], in assay [5], in assay [6] and in assay [8] was “inactive” in each case.

In the case of `N[C@@]1(C(=O)O)CS(=O)(=O)[C@H]2[C@H](C(=O)O)[C@H]21`, the activation in assay [1] is -21.5%. The viability in assay [2] is 114%. Also, the Potency result in assay [3], in assay [4], in assay [5], in assay [6], in assay [7] and in assay [8] was “inactive” each time.

For `Cc1c(CCOc2ccc(C(=O)O)cc2)c2cc(Cl)ccc2n1C(c1ccccc1)c1ccccc1`, the activation in assay [1] is -25%. Also, in assay [2], the viability is 114%. For the same compound, the Potency result in assay [3], in assay [4], in assay [5] and in assay [8] was “inactive” in each case.

As for `O=C(O)[C@@H](c1ccc(OCc2ccc3ccccc3n2)cc1)C1CCCC1`, in assay [1], the activation was -11.6%. Also, the viability in assay [2] is 99.7%. The Potency result in assay [3], in assay [6], in assay [7] and in assay [8] was “inactive” throughout. The Potency in assay [4] is 13.2 µM (active).

As for `CC(C)(F)C[C@H](N[C@@H](c1ccc(-c2ccc(S(C)(=O)=O)cc2)cc1)C(F)(F)F)C(=O)NC1(C#N)CC1`, the activation in assay [1] is -2.96%. Also, in assay [2], the viability was 104%. For the same compound, the Potency result in assay [3], in assay [6] and in assay [7] was “inactive” each time. Besides, the Potency in assay [4] was 4.68 µM (active).
